# Reference: PubChem BioAssay AID1851 (National Center for Advancing Translational Sciences (NCATS), 2009)
# Where “and” joins values, the source holds several entries; their conditions need not be identical. Equal entries are not always repeated. The campaign covered roughly 16,000 compounds. About 2,600 (16%) were called active. Not shown: some 20% with an inconclusive outcome. The call rests on the fitted dose curve; in most records, active means well fitted curve in the direction sought with a large enough effect; inconclusive means small, poorly fitted or top-dose-only effect, or effect the other way; inactive means no such curve, though single readings can be large or run the other way. Not all results are given here. Square brackets hold non-standard residues; d marks the D form. Peptide text beside a SMILES is read from it.
# Molecular target: Cytochrome P450 2D6 (Homo sapiens) (UniProt P10635)
# Sequence (P10635 whole entry, looked up): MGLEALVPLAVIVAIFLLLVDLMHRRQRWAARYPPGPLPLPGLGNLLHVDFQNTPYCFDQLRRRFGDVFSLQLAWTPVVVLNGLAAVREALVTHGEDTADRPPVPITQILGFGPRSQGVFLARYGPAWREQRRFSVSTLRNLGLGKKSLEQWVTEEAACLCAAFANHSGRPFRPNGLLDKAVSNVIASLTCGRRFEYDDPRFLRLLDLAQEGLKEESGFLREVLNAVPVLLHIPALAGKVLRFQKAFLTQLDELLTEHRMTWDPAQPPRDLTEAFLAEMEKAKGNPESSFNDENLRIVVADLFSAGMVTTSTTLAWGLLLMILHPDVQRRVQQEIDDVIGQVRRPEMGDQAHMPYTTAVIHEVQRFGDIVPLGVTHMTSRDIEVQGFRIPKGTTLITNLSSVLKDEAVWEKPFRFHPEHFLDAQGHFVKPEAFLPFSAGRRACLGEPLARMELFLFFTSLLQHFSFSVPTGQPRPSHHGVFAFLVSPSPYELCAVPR
# Assay: Cytochrome panel assay with activity outcomes
# Details: recombinant CYP, pro-luciferin dealkylation, luminescence, p450-cyp2d6; series mostly up to 57.1 µM
# On the % scale 0 is the no-effect control and ±100 the full control effect.
SMILES,AC50,"activity, negative = inhibition"
Cc1cnc(NC(=O)CSc2ccc(Cl)cc2)s1,3.98 µM (active),
CCOC(=O)N1CCN(C(=O)c2ccc(OC)c(OC)c2)CC1,inactive,
COc1ccc(C(=O)NNC(=S)NC(=O)c2ccco2)cc1,inactive,
CC(C)NC(=O)c1ccc2c(=O)n(Cc3ccco3)c(=S)[nH]c2c1,inactive,
O=c1cnc2cnc(Oc3cccc(Cl)c3)nc2n1C[C@H]1CCCO1,inactive,
O=C(O)[C@@H]1[C@@H]2C[C@@H]3[C@@H](OC(=O)[C@@H]31)[C@H]2Br,,0.593% [at 11.4 µM] (inactive)
O=C(Cn1nnc2ccccc21)N1CCCCC1,inactive,
O=C(c1cnccn1)N1CCC2(CC1)CCN(c1ncccn1)CC2,inactive,
COc1ccc2nc(N)sc2c1,inactive,
O=C(CN1C(=O)NC2(CCCCCC2)C1=O)N1CCN(S(=O)(=O)c2ccc(Cl)cc2)CC1,inactive,
c1ccc2nc(-c3ccncc3)ccc2c1,15.8 µM (active),
COC(=O)/C=C/CSC1=N/C(=C/c2ccc(-n3cncn3)cc2)C(=O)N1,14.1 µM (active),
COC(=O)c1c(NC(=O)c2ccco2)sc2c1CCC2,inactive,
O=C(O)c1cc(=O)c2ccc(Cl)cc2[nH]1,inactive,
O=C(Nc1cccc(F)c1)N1CCCC2(CCN(S(=O)(=O)c3ccccc3)CC2)C1,12.6 µM (active),
CC(NC(=O)c1ccccc1)c1nc2ccccc2n1Cc1ccccc1F (stereo unspecified),14.1 µM (active),
Cl/C(=C\n1cncn1)c1ccc(Cl)cc1Cl,inactive,
Cc1ccc(-n2c(SCc3ccc([N+](=O)[O-])cc3)nc3ccccc3c2=O)cc1,inactive,
N=c1n(CCN2CCOCC2)c2ccccc2n1CC(=O)c1ccc(Cl)c(Cl)c1,2 µM (active),
Cc1ccc(C)c(N(CC(=O)NC2CCCC2)C(=O)c2cc3cc4cccc(C)c4nc3s2)c1,inactive,
O=C(c1ccccc1NS(=O)(=O)c1cccc([N+](=O)[O-])c1)N1CCOCC1,inactive,
Cc1cccc(NC(=O)C2(c3ccc([N+](=O)[O-])cc3)CCCC2)c1,inactive,
CCOC(=O)c1c(C)nc2c(c1-c1ccccc1)C(=O)CC(C)(C)C2,inactive,
COc1ccc(-n2c(SC)nc(O)c(Cc3ccccc3)c2=O)cc1,inactive,
O=c1[nH]c2cc(Cl)ccc2c(O)c1-c1cccc(Oc2ccccc2)c1,6.31 µM (active),
COC(=O)c1c(NC(C)=O)sc(Cc2ccccc2)c1C,25.1 µM (active),

SMILES,AC50,"activity, negative = inhibition"
O=C(CCN1C(=O)C2C3C=CC(C3)C2C1=O)N1CCN(c2cccc(Cl)c2)CC1 (stereo unspecified),inactive,
C/C(CCN1CCc2nc(-c3ccccc3)c(-c3ccccc3)cc2C1)=N\O[C@@H](C)CN1CCCCc2nc(C)c(C)cc21,,-4.1% [at 11.4 µM] (inactive)
CCN(CC)CCOC(=O)C1(c2ccc([N+](=O)[O-])cc2)CCCC1,3.98 µM (active) and 5.01 µM (active),
Cn1c(=O)c2[nH]cnc2n(C)c1=O,inactive,
NS(=O)(=O)Cc1noc2ccccc12,inactive,
Nc1nc(NCc2ccccc2)nc(Nc2cccc(F)c2)c1[N+](=O)[O-],inactive,
O=C(O)CN(CCOCCOCCN(CC(=O)O)CC(=O)O)CC(=O)O,inactive,
CCOC(=O)N1CCN(C(=O)c2ccc3c(=O)n(-c4ccc(OC)cc4)c(=S)[nH]c3c2)CC1,inactive,
O=C(c1cccc(F)c1)N1CCC2(CCN(Cc3ccccc3)CC2)CC1,7.94 µM (active),
Cc1ccc(Oc2nc(-c3ccccc3)ncc2S(C)(=O)=O)cc1,inactive,
CCCCCC(=O)Nc1cc2[nH]c(=O)cc(COC)c2cc1C,inactive,
Cc1ccc(NC(=O)c2cc(N3C(=O)C4CC=CCC4C3=O)ccc2N2CCOCC2)cc1Cl (stereo unspecified),inactive,
COC(=O)[C@@]1(Cc2ccc(F)cc2)[C@H]2c3cc(C(=O)N4CCCC4)n(CCc4ccc(O)c(O)c4)c3C[C@H]2CN1C(=O)c1ccccc1,12.6 µM (active),
O=C(O)C[C@H](Cc1ccccc1)C(=O)O,,6.15% [at 11.4 µM] (inactive)
CNc1ncnc2c1ncn2[C@@H]1O[C@H](CO)[C@@H](O)[C@@H]1O,inactive,
Cc1cc2c(c(=O)o1)[C@@H](O)[C@H]1O[C@@H]1C2=O,,3.46% [at 11.4 µM] (inactive)
CNNCc1ccc(C(=O)NC(C)C)cc1,inactive,
N=C(N)SCCCN,,-11.8% [at 11.4 µM] (inactive)
NC1=NC2(CCCCCC2)n2c(nc3ccccc32)N1,12.6 µM (active),
CCCCCCCNS(=O)(=O)c1cccc2c(Cl)cccc12,inactive,
Cc1cccc(NC(NC(=O)c2cccnc2)C(Cl)(Cl)Cl)c1 (stereo unspecified),inactive,
CCN(CC)c1ccc2c(Cl)cc(=O)oc2c1,12.6 µM (active),
CC(C)(C)OC(=O)COc1cc(OCC(=O)OC(C)(C)C)c2c(=O)cc(-c3ccccc3)oc2c1,inactive,
C[N+](C)(CCCOc1ccccc1)c1ccccc1,0.0158 µM (active),
CC(C)OCCCN1CN(S(=O)(=O)c2cccc(Cl)c2)c2nc3ccccc3nc21,inactive,
N#Cc1c(-c2ccccc2)nc2n(c1=O)CCS2,inactive,

SMILES,AC50,"activity, negative = inhibition"
Cn1c(=O)n(C)c2cc(/C=N/NC(=O)c3ccc(Cl)cc3Cl)ccc21,inactive,
C[C@@H](C(=O)O)[C@@H]1C[C@@]1(C)[C@@H](NC(=O)OCc1ccccc1)c1ccccc1,inactive,
COc1ccc2nc(NCN3C(=O)c4ccccc4C3=O)sc2c1,,-19.6% [at 11.4 µM] (inactive)
CN(C)CCn1c(=O)n(Cc2ccco2)c(=O)c2c3c(sc21)CCCCC3,1.58 µM (active),
NC(=O)C1CCN(C(=O)OCc2ccccc2)CC1,inactive,
CC(=O)NC1(c2ccc(F)cc2)CCN(C(=O)Nc2ccc(F)cc2F)CC1,inactive,
O=C(Nc1ncc(Cc2cc(Cl)ccc2Cl)s1)c1ccc([N+](=O)[O-])cc1,inactive,
CN(C)c1ccc(/C=C2\SC(=S)N(Nc3ncc(C(F)(F)F)cc3Cl)C2=O)cc1,inactive,
c1ccc(CN2CC[C@@H](CNc3ncnc4ccccc34)C2)cc1,0.794 µM (active),
N#CC(C#N)=NNc1ccc2cn[nH]c2c1,,-16.6% [at 11.4 µM] (inactive)
CCNCCCNCCCNCCCNCC,inactive,
COc1ccccc1-c1nc(N2CCN(C)CC2)c2ccccc2n1,inactive,
C=CCSc1nc(C)cc(/C=C\c2ccccc2)c1C#N,2.82 µM (active),
O=C(Cn1c(C(F)(F)F)nc2ccccc21)c1ccc(F)cc1,inactive,
COc1ccc(C(=O)N2CCCCC2)cc1S(=O)(=O)Nc1ccccc1,inactive,
CSCC[C@H](C=O)NC(=O)[C@H](CC(C)C)NC(=O)[C@H](CC(C)C)NC(C)=O (Ac-Leu-Leu-[dM]-aldehyde),inactive,
CC1=Nc2ccccc2/C1=C\c1nc(-c2ccc(C(F)(F)F)cc2)oc1O,inactive,
Cc1ccc(CS(=O)(=O)Cc2ccc(C(=O)NCC3CCCO3)o2)cc1 (stereo unspecified),inactive,
COCCNC(=O)C(c1ccc(C)o1)N(CC1CCCO1)C(=O)Cn1nnc2ccccc21 (stereo unspecified),inactive,
CC(=O)Oc1ccccc1C(=O)Oc1ccccc1C(=O)O,,1.36% [at 25.6 µM] (inactive)
Cc1cccc(C)c1OC[C@@H](N)C(C)C,15.8 µM (active),
O=C(NCc1cccnc1)[C@@H]1[C@@H](C(=O)O)[C@H]2CC[C@@H]1O2,,8.3% [at 11.4 µM] (inactive)
COc1cccc([C@@H]2Oc3ccc(OC)cc3/C(=N/OC[C@@H](O)COCc3ccco3)[C@@H]2O)c1,,5.07% [at 11.4 µM] (inactive)
O=C1OCCC=C1[C@@H](O)CCc1ccccc1,,-2.43% [at 11.4 µM] (inactive)
O=C(NCc1ccccn1)C1CC(c2ccc(Cl)c(Cl)c2)=NO1 (stereo unspecified),inactive,
O=C(Cn1ccc([N+](=O)[O-])n1)NCc1cccs1,inactive,

SMILES,AC50,"activity, negative = inhibition"
O=C(N/N=C/c1ccccn1)c1ccc(Br)o1,inactive,
c1ccc2c(N3CCOCC3)nc(-c3ccoc3)nc2c1,inactive,
O=C(O)/C=C/c1cn(-c2ncc(C(F)(F)F)cc2Cl)c2ccccc12,inactive,
CCCS(=O)(=O)N1CCCC(C(=O)N2CCN(c3ccccc3)CC2)C1 (stereo unspecified),inactive,
CC(C)(C)n1nc(-c2ccc(Cl)cc2)c2c(N)ncnc21,inactive,
Oc1cc2c(cc1O)[C@H](c1ccccc1)CNCC2,inactive,
CCNc1ncc2nc(-c3ccc(Cl)cc3)c(=O)n(C3CC3)c2n1,inactive,
Clc1ccccc1CNCC1CCC(CNCc2ccccc2Cl)CC1 (stereo unspecified),12.6 µM (active),
CCCN(CCC)CCNC(=O)C1CCCN(S(=O)(=O)c2ccc3c(c2)oc(=O)n3C)C1 (stereo unspecified),inactive,
N[C@@H](C(=O)O)c1ccc(C(=O)O)cc1,inactive,
CCOC(=O)C1CCCN(C(=O)c2cc3nc(-c4ccc5c(c4)OCO5)cc(C(F)(F)F)n3n2)C1 (stereo unspecified),inactive,
CCN1CCC[C@@H]1CNC(=O)c1cc(S(N)(=O)=O)ccc1OC,inactive,
CC1=C(C(N)=O)C(c2cccs2)n2nc(-c3cccc(Cl)c3)nc2N1 (stereo unspecified),inactive,
CC(=O)N(C[C@@H](C)C(=O)O)c1c(I)cc(I)c(N)c1I,inactive,
O=C(NCCO[N+](=O)[O-])c1cccnc1,inactive,
O=c1c(-c2cc(F)cc(F)c2)nc2cnc(N3CCOCC3)nc2n1-c1ccccc1,inactive,
Cc1cc(C(=O)OCC(=O)NCCCN2CCCC2=O)c2ccccc2n1,inactive,
O=C(Cc1ccc(Cl)cc1)NNC(=O)Nc1cccc2ccccc12,inactive,
CN1CCN(c2ncncc2-c2ccc(C(=O)N(C)C)cc2)CC1,0.251 µM (active),
O=C(NC(=S)Nc1ccc(Oc2ccc(Cl)cc2)cc1)c1ccccc1,inactive,
COc1ccc(C(C)(C)C)cc1NC(=O)c1cncc(Br)c1,inactive,
COc1ccc(-c2cc(C(F)(F)F)n3nc(C(=O)NCc4ccco4)c(Cl)c3n2)cc1,inactive,
CN(C)C(=O)CN(c1ccc2c(c1)OCO2)S(C)(=O)=O,inactive,
